ALR inh – blocks human ALR sulfhydryl oxidase activity; purified ALR, DTT oxidation, H2O2 HRP-luminol luminescence; hit rate 3.8% among 290,000; inhibition, % (concentration not given with the values);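 active = mean replicate inhibition above about 79%, with every replicate also reaching it, limit read from the data; inconclusive = only one of the two criteria met; inactive = mean below limit and not every replicate reaching it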
VLA-4 inh – inhibition in a human VLA-4 binding assay. P13612. VLA-4 expressing cells, ligand binding flow cytometry. inhibition, % (about 7 µM as worked out from the volumes in the protocol). hit rate 0.2% among 330,000. AID 2557; in the data active = inhibition above about 50%
Bfl-1 A1 inh – inhibitors of the anti-apoptotic protein A1, read as caspase activation; caspase activation, % (test concentration not listed); MEF A1-2A-BIM cells, Caspase-Glo 3/7 luminescence, 3 h; percent of clofoctol response, vehicle zero; AID 2462; hit rate 0.066% among 330,000;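 active = over half of replicate activation scores above 10%, or exactly half above 10 with the replicate mean above 10; inconclusive = replicate mean below 10 yet half the replicates above 10; inactive = over half of replicates below 10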
AHR activator – activates the human aryl hydrocarbon receptor. P35869. AHR-responsive luciferase reporter cells, luminescence. activation, % at 5 µM. hit rate 2.5% among 320,000. AID 2796; in the data active = activation above about 47%
Efflux pump mplx – inhibitors of Candida antifungal efflux pumps expressed in yeast. S. cerevisiae Candida pump triplex, Nile Red efflux. inhibition, % at 10 µM. hit rate 0.44% among 330,000. AID 485275;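 active = plate passing quality check with inhibition over a set limit, or well fluorescence over plate mean plus 4 SD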;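 note: Nile Red retained in pooled yeast measured as flow cytometry median fluorescence; higher means more Nile Red kept so more efflux inhibition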
SUMO Mot1 rescue – SUMOylation pathway inhibition by Mot1-301 growth rescue; S. cerevisiae Mot1-301 growth rescue, ATP luminescence, 38.5C; percent above DMSO median, 100 means doubled; growth rescue, % at 18.8 µM; hit rate 1% among 320,000;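 active = every valid replicate shows activation above 250% relative to neutral control wells; inactive = the rest, any valid replicate at or below 250%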
VLA-4 mod pick – confirmation of allosteric modulators of human VLA-4 integrin; shares compounds with VLA-4 inh; U937 cells, HUTS-21 LIBS mAb binding, flow cytometry; LDV ligand present at threefold Kd; inhibition, % at 6.7 µM; hit rate 2% among 1,300; AID 2813; in the data active = inhibition above about 40%
Numbers stand for hits; – = inactive; ? = inconclusive; · = no result given. Most compounds without a hit are left out; they make up all but 7.2% or so of the library.

SMILES	ALR inh	VLA-4 inh	Bfl-1 A1 inh	AHR activator	Efflux pump mplx	SUMO Mot1 rescue	VLA-4 mod pick
O=C(CSc1nnc(-c2ccc(S(=O)(=O)N3CCCC3)cc2)o1)NCc1ccco1	–	–	–	–	–	–	·
COc1ccc(CCNC(=O)C2CC(=O)N(c3ccc(C(C)(C)C)cc3)C2)cc1OC (stereo not given)	–	–	–	–	–	–	·
Cc1cccc(OCC(=O)N(C)CCc2ccccn2)c1	–	–	–	–	–	–	·
Cc1cc(C(=O)NC2CC(C)(C)Cc3c2cnn3-c2ccccc2)n(C)n1 (stereo not given)	–	–	–	–	–	–	·
Cc1cccc(NS(=O)(=O)c2ccc(NC(=O)CN(c3cc([N+](=O)[O-])ccc3C)S(C)(=O)=O)cc2)c1	–	–	–	–	–	–	·
CC(=O)c1ccc(NC(=O)CNCc2cccs2)cc1	·	–	–	–	–	–	·
COc1ccc(N(CC(=O)Nc2cc(Cl)ccc2OC)S(=O)(=O)c2c(C)[nH]c(=O)[nH]c2=O)cc1	–	–	–	–	–	–	–
COC(=O)c1cc(Br)c(=O)n(Cc2cccnc2)c1	–	–	–	–	–	–	·
CC1Cc2ccccc2N1c1ncnc(N)c1[N+](=O)[O-] (stereo not given)	–	53	–	–	–	–	–
COC(=O)[C@]1(Cc2ccccc2)N[C@H](CN(C)C(=O)Nc2ccc(OC)cc2)[C@@H]2C(=O)N(Cc3ccccc3)C(=O)[C@@H]21	·	–	–	–	–	–	–
O=C(c1cc(-c2cccs2)nc2ccccc12)N1CCN(S(=O)(=O)c2ccccc2)CC1	–	–	–	–	–	–	–
COCc1cc(C)nc(SCC(=O)Nc2ccc3[nH]c(=O)[nH]c3c2)c1C#N	–	–	–	–	–	–	·
Cc1cc(SCC(=O)OCC(=O)N(CCC#N)c2ccccc2)nc2ccccc12	–	–	–	–	–	–	·
CCC(=O)c1cn(CC(=O)Nc2ccc(C)cc2)c2ccccc12	–	–	–	–	–	–	–
CCn1c(Cc2ccccc2)n[nH]c1=S	–	–	–	–	–	–	·
CCN(CC)CCCn1c(=S)[nH]c2cc(Cl)ccc2c1=O	–	–	–	–	–	–	·
O=C(Nc1ccccc1)Nc1ccncc1	–	61.9	–	–	–	·	–
S=C(NCc1ccc(Cl)cc1)NCc1ccco1	–	–	–	·	–	–	·
Cn1c(=N)n(CC(O)c2cccc3ccccc23)c2ccccc21 (stereo not given)	–	51.2	–	–	–	–	–
Cc1cccc(C)c1NC(=O)CN(C)CC(=O)N1CC(=O)Nc2ccccc21	–	–	–	–	–	–	·
CC(=O)Nc1cc(NC(C)=O)c(N=Nc2ccccc2)cc1C	–	–	–	–	–	–	·
C#CC1CN(Cc2ccccc2)CC(C#C)N1C (stereo not given)	·	61.8	–	–	–	–	–
CC(C)OCCCNC(=O)c1sc(=S)n(C)c1N	·	–	–	–	–	–	·
CCOC(=O)c1cc(C)n(CCc2ccccc2)c1C	–	–	–	–	–	–	·
O=C(OCC(=O)N1CCOCC1)c1ccc[nH]c1=O	–	51.9	–	–	–	–	–
SMILES	ALR inh	VLA-4 inh	Bfl-1 A1 inh	AHR activator	Efflux pump mplx	SUMO Mot1 rescue	VLA-4 mod pick
CC1CCCCN1C(=O)COC(=O)c1cccc(NS(=O)(=O)c2ccccc2)c1 (stereo not given)	–	–	–	–	–	–	·
C#CCSc1ncc(S(=O)(=O)c2ccccc2)c(=O)[nH]1	·	–	–	–	–	–	·
C[n+]1ccccc1/C=C1\Sc2ccccc2N1CCO	–	–	–	–	–	–	·
COc1ccc(-c2cc(C3CCN(c4ccc(C(C)=O)cc4[N+](=O)[O-])CC3)[nH]n2)cc1	–	59.2	–	–	–	–	–
CCN(C[C@H]1N[C@@](Cc2ccccc2)(C(=O)OC)[C@H]2C(=O)N(C)C(=O)[C@@H]12)C(=O)c1ccc(C)cc1	·	51.1	·	–	–	·	–
O=c1cc(C(F)(F)F)nc(-n2[nH]c3c(c2=O)CCCC3)[nH]1	·	49.7	–	–	–	–	–
Cc1cc2nc(C3CCN(C(=S)NCCCOC(C)C)CC3)[nH]c2cc1C	–	–	–	–	–	–	·
CCCCCCn1c(SCC(=O)c2c(N)n(C)c(=O)n(C)c2=O)nc2ccccc21	–	–	–	–	–	–	·
CCCOc1ccc(N2C(=O)CC(N(Cc3ccc(S(N)(=O)=O)cc3)C(=O)CC)C2=O)cc1 (stereo not given)	–	–	–	–	–	–	–
COc1ccc(-c2cc(C)no2)cc1S(=O)(=O)NCCc1ccco1	–	–	–	–	–	–	·
CCO[C@@H]1OC(C(=O)NCc2nc3ccccc3[nH]2)=C[C@H](c2coc3ccccc3c2=O)[C@H]1CCCO	–	–	–	–	–	–	·
CCOc1cnn(-c2ccccc2)c(=O)c1Cl	96.5	–	–	–	–	–	–
Cc1onc(-c2ccccc2Cl)c1C(=O)N1CCC(Cc2ccccc2)CC1	–	–	–	–	–	–	·
COc1ccc2c(c1)N(C)/C(=C1/SC(=NCc3ccccc3)N(c3ccccc3)C1=O)S2	–	90	–	–	–	–	–
COc1ccc(N2CCN(C(=O)c3ccc4ccccc4n3)CC2)cc1	–	–	–	–	–	–	–
Oc1cccc(/C=N/N2CCN(C3c4ccccc4-c4ccccc43)CC2)c1	–	–	–	–	–	–	·
CCOC(=O)CSc1nnc(N)s1	–	–	–	–	–	–	·
COc1cc(Br)cc(/C=N/NC(=O)Cc2ccccc2)c1O	–	–	–	–	–	–	·
CC1(C)OC(=O)C(=CNNc2c(Cl)cc(Cl)cc2Cl)C(=O)O1	–	–	–	–	–	–	·
COC(=O)c1c(C)[nH]c(C(=O)C(C)OC(=O)c2ccco2)c1C (stereo not given)	–	–	–	–	–	–	–
O=C(Cn1nnc(-c2ccc(F)cc2)n1)OCC(=O)c1ccccc1	–	–	–	–	–	–	·
CC(=O)N[C@H](Cc1c[nH]c2ccccc12)C(=O)O	–	50.1	–	–	–	–	–

Source: PubChem BioAssay (several laboratories)
